# According to the supplement of paper PMC12645437, “Orthogonal IMiD-Degron Pairs Induce Selective Protein Degradation in Cells” (ACS Chemical Biology, 2025):
# The full ranking holds about 8,300 sequences; the median of “log2 fold change of degron read counts, EGFP-low vs EGFP+ sorted cells (limma voom), compound-induced degradation” is about -1.1, and the highest 2% start at about 3.2. Many of the other results were omitted from the sample, so the highest values are more common in it than they were.
# T1: CRBN, Q96SW2
# T1 chain: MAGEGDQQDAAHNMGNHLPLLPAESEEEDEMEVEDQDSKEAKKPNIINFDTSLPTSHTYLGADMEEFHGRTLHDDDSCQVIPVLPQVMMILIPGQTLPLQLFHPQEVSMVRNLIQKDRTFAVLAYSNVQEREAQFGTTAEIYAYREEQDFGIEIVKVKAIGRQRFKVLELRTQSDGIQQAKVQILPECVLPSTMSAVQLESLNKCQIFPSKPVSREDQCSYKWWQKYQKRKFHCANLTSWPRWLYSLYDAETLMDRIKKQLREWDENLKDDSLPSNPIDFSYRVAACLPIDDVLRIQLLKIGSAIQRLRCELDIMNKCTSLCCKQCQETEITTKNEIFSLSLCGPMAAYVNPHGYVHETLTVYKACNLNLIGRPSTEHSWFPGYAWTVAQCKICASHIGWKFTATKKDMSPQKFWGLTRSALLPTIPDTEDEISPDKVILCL
# Target: T1, CRBN, Q96SW2
# Assay: log2 fold change of degron read counts, EGFP-low vs EGFP+ sorted cells (limma voom), compound-induced degradation; higher = more compound-induced degradation of the degron-EGFP fusion; degrons are variants of IKZF1/3 zinc finger 2; compound dose not given here
# Conditions: Jurkat, 18 h
# Method: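 Pooled library of 8380 IKZF3 ZF2 degron mutants (positions 146-167 varied within the IKZF3 130-189 degron; only the varied core is printed, flanks not printed) fused to EGFP with IRES-mCherry, lentivirally expressed in Jurkat cells. mCherry+ cells were treated with one IMiD compound for 18 h (dose not stated) and FACS-sorted into EGFP-low and EGFP+ populations. Degron sequences were counted by NGS, and log2FC (EGFP-low vs EGFP+) was estimated by limma voom over 3 biological replicates.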
# [1] = compound: compound 19 (5-tert-butyl-thalidomide)
# [2] = compound: compound 22 (5-morpholino-thalidomide)
# [3] = compound: compound 33 (diphenyl IMiD analogue)
# 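Note: pooled lentiviral library of zinc finger degron-EGFP fusions in mCherry-positive Jurkat cells, FACS-sorted after compound exposure, with degron abundance counted by next-generation sequencing.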
Sequence,log2 fold change of degron read counts [1],log2 fold change of degron read counts [2],log2 fold change of degron read counts [3],log2 fold change of degron read counts (compound: thalidomide)
"FTCDQCGASFTQKGNLLRHIKL [46F_47T_49D_50Q_52G_53A_54S_55F_67L_, Q9UKT9]",-1.41,-1.1,-0.521,-1.39
"FRCEICGRAFTQKGNLLRHIKL [46F_47R_49E_50I_52G_53R_54A_55F_67L_, Q9UKT9]",-1.67,-1.99,0.837,0.0765
"LWCNQCGFLCTQKGNLLRHIKL [46L_47W_49N_50Q_52G_53F_54L_55C_67L_, Q9UKT9]",-0.0173,-0.578,-0.261,-0.106
"LQCEICGFACTQKGNLLRHIKL [46L_47Q_49E_50I_52G_53F_54A_55C_67L_, Q9UKT9]",2.27,1.95,1.57,3.4
"LICEICGFACTQKGNLLRHIKL [46L_47I_49E_50I_52G_53F_54A_55C_67L_, Q9UKT9]",0.692,2.24,1.68,2.74
"LWCEICGFACTQKGNLLRHIKL [46L_47W_49E_50I_52G_53F_54A_55C_67L_, Q9UKT9]",2.64,3.24,2.31,1.06
"LGCEICGFACTQKGNLLRHIKL [46L_47G_49E_50I_52G_53F_54A_55C_67L_, Q9UKT9]",0.464,-0.188,-0.784,-0.556
"LACEICGFACTQKGNLLRHIKL [46L_47A_49E_50I_52G_53F_54A_55C_67L_, Q9UKT9]",3.1,2.3,0.347,0.922
"LSCEICGFACTQKGNLLRHIKL [46L_47S_49E_50I_52G_53F_54A_55C_67L_, Q9UKT9]",2.2,2.05,0.991,1.15
"LCCEICGFACTQKGNLLRHIKL [46L_47C_49E_50I_52G_53F_54A_55C_67L_, Q9UKT9]",1.77,1.67,1,1.51
"LYCEICGFACTQKGNLLRHIKL [46L_47Y_49E_50I_52G_53F_54A_55C_67L_, Q9UKT9]",3.17,3.5,2.65,1.71
"LECEICGFACTQKGNLLRHIKL [46L_47E_49E_50I_52G_53F_54A_55C_67L_, Q9UKT9]",0.666,-1.22,0.464,1.55
"FECNQCGRAFTQKGNLLRHIKL [46F_47E_49N_50Q_52G_53R_54A_55F_67L_, Q9UKT9]",-3.75,-4.2,-2.96,-3.19
"LQCNQCGFPCTQKGNLLRHIKL [46L_47Q_49N_50Q_52G_53F_54P_55C_67L_, Q9UKT9]",-2.34,-3,-2.68,-1.74
"FQCDQCGALFTQKGNLLRHIKL [46F_47Q_49D_50Q_52G_53A_54L_55F_67L_, Q9UKT9]",-3.22,-2,-1.8,-0.219
"FGCPQCGAMFTQKGNLLRHIKL [46F_47G_49P_50Q_52G_53A_54M_55F_67L_, Q9UKT9]",1.86,-1.68,0.259,-2.04
"LICEICGFVCTQKGNLLRHIKL [46L_47I_49E_50I_52G_53F_54V_55C_67L_, Q9UKT9]",-0.507,0.245,1.34,1.57
"FECNQCGANFTQKGNLLRHIKL [46F_47E_49N_50Q_52G_53A_54N_55F_67L_, Q9UKT9]",-3.06,-3.6,-1.14,-1.62
"FLCDICGAQFTQKGNLLRHIKL [46F_47L_49D_50I_52G_53A_54Q_55F_67L_, Q9UKT9]",-0.363,-1.53,0.682,0.0613
"FFCDICGAQFTQKGNLLRHIKL [46F_47F_49D_50I_52G_53A_54Q_55F_67L_, Q9UKT9]",3.41,3.28,1.67,0.0187
"FDCDICGAQFTQKGNLLRHIKL [46F_47D_49D_50I_52G_53A_54Q_55F_67L_, Q9UKT9]",0.389,-1.35,-1.71,-1.04
"FWCDICGAQFTQKGNLLRHIKL [46F_47W_49D_50I_52G_53A_54Q_55F_67L_, Q9UKT9]",2.88,3.68,1.52,0.174
"FCCDICGAQFTQKGNLLRHIKL [46F_47C_49D_50I_52G_53A_54Q_55F_67L_, Q9UKT9]",1.75,1.58,1.41,0.205
"FYCDICGAQFTQKGNLLRHIKL [46F_47Y_49D_50I_52G_53A_54Q_55F_67L_, Q9UKT9]",3.18,3.55,2.11,-0.00703
"FHCDICGAQFTQKGNLLRHIKL [46F_47H_49D_50I_52G_53A_54Q_55F_67L_, Q9UKT9]",1.04,1.14,-0.0246,-1.24
"FQCDICGAQFTQKGNLLRHIKL [46F_47Q_49D_50I_52G_53A_54Q_55F_67L_, Q9UKT9]",-0.785,1.6,1.09,2.9
"FTCDICGAQFTQKGNLLRHIKL [46F_47T_49D_50I_52G_53A_54Q_55F_67L_, Q9UKT9]",-0.504,1.41,1.33,1.15
"FSCPQCGARFTQKGNLLRHIKL [46F_47S_49P_50Q_52G_53A_54R_55F_67L_, Q9UKT9]",0.264,-0.514,-0.493,-0.61
